# An excerpt weighted towards active compounds, which were near 11% of everything screened.
# L3MBTL1 inh: L3MBTL1 (human) inhibition | Q9Y468 | AlphaScreen L3MBTL1–H3K9me1 peptide binding | Potency, µM (highest dose often 57.1 µM), without a hit: top-dose activity, negative = inhibition, usual class: inhibitors | actives 0.66% (n = 230,000) | AID 485360; also: % is scaled to controls: 0 for no effect and ±100 for the full control effect; nearly all actives have a fitted effect of over 60% in size
#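 First, the protein-peptide complex forms for 30 min at room temperature (L3MBTL1 50 nM, biotinylated H3K9me1 peptide 75 nM). Next, compounds are pin-transferred and incubated 30 min. Finally, AlphaScreen beads are added and read after 30 min.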
# JMJD2A Tudor inh: JMJD2A Tudor domain (human) inhibition | O75164 | AlphaScreen JMJD2A-Tudor / H3K4me3 peptide binding | Potency, µM (titrated, usually from 114 µM), without a hit: top-dose activity change, negative = inhibition, most hits filed as inhibitors | actives 4.4% (n = 390,000); also: % is scaled to controls: 0 for no effect and ±100 for the full control effect; nearly all actives have a fitted effect of over 50% in size
# HP1b binding inh: inhibitors of HP1-beta chromodomain binding to methylated histone tails; Potency, µM (series often up to 114 µM), inactives show at the top dose activity change, negative = inhibition, actives largely listed as inhibitors; AID 540317; AlphaScreen HP1-beta / biotin-H3K9me3 peptide binding; P83916; actives 0.56% (n = 390,000); also: nearly all actives have a fitted effect of over 70% in size
#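 AlphaScreen: HP1-beta (50 nM) preformed 30 min with biotin-H3(1-18)K9me3 peptide (50 nM) in PBS pH 7.4, 0.01% Tween-20. Compound added for 30 min at RT, then streptavidin donor/nickel chelate acceptor beads (10 ug/mL) for 30 min.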
# G9a block: G9a (human) methyltransferase inhibition. Q96KQ7. G9a H3K9 monomethylation, AlphaScreen, 2 h. Potency, µM (top dose mostly 102 µM), without a hit: at the top dose activity, negative = inhibition, hits mostly inhibitors. actives 8.8% (n = 350,000). AID 504332; also: % is scaled to controls: 0 for no effect and ±100 for the full control effect; nearly all actives have a fitted effect of over 75% in size
#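 Signal arises when biotinylated H3K9 peptide, once monomethylated, bridges streptavidin donor and antibody-captured acceptor beads. Enzyme at 20 nM was preincubated 15 min with test compounds; peptide 500 nM and SAM 20 uM then reacted for 2 h.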
# BAZ2B block: inhibitors of human BAZ2B bromodomain. Q9UIF8. AlphaScreen BAZ2B-H3K14Ac peptide displacement. Potency, µM (doses to about 114 µM), for inactives: at the top dose activity change, negative = inhibition, usual class: inhibitors. actives 4.4% (n = 360,000). AID 504333; also: % is scaled to controls: 0 for no effect and ±100 for the full control effect; nearly all actives have a fitted effect of over 60% in size
# Target sequence (Q9UIF8 whole entry, looked up): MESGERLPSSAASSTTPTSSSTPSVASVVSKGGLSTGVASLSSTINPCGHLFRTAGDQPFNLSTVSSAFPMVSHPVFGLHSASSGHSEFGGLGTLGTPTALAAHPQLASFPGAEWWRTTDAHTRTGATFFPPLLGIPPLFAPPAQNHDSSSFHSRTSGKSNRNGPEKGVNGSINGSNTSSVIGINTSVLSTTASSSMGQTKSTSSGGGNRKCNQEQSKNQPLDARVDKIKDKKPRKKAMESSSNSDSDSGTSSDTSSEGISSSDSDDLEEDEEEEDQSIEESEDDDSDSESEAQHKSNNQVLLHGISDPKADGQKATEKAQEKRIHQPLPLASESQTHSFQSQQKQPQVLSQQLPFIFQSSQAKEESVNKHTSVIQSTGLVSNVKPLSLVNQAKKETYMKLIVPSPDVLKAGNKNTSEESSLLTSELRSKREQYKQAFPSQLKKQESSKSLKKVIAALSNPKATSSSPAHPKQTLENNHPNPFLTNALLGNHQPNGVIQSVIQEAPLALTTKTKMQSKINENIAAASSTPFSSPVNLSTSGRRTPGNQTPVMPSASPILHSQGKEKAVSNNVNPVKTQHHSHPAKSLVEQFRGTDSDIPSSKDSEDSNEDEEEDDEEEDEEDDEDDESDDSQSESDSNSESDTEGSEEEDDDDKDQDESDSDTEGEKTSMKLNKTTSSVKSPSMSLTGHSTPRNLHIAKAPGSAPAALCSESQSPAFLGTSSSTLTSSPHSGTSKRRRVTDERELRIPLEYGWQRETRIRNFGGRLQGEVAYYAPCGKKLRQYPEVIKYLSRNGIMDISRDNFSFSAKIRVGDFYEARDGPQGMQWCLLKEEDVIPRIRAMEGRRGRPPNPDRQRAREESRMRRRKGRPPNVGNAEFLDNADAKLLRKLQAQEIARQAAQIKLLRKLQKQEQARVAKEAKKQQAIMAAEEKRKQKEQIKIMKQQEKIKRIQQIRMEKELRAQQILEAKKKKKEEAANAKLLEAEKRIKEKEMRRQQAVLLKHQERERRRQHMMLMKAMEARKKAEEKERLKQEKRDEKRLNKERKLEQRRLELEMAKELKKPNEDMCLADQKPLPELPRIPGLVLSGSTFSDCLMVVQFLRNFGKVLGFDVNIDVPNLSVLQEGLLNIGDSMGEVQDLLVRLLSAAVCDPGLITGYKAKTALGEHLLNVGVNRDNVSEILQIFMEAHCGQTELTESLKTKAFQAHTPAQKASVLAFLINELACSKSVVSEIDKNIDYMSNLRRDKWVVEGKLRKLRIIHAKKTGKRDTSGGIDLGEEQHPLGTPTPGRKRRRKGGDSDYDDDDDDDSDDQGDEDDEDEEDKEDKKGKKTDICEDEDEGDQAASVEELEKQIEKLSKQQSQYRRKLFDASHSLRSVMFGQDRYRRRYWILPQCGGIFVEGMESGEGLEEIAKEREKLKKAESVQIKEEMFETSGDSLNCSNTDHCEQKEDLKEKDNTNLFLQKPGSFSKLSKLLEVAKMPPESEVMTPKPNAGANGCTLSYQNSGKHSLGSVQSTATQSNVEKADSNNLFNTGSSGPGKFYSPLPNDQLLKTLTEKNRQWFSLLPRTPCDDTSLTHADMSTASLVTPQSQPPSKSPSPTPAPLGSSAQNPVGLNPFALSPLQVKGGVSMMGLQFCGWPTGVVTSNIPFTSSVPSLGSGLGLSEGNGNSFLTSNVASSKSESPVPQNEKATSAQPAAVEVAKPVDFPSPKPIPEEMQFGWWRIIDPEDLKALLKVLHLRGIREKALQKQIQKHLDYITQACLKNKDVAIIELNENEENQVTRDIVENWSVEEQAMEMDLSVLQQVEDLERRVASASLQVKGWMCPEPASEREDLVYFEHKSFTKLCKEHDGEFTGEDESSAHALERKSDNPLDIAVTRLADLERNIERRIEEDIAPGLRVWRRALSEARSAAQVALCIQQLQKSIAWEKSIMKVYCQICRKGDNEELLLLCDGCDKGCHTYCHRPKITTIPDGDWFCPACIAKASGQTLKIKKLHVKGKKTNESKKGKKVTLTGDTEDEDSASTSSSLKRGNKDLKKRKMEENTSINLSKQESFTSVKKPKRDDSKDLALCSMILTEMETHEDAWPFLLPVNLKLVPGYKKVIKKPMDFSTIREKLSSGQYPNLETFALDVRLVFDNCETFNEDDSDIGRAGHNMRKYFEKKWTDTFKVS
#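 In this displacement format the biotinylated H3(5-23) peptide acetylated at Lys14 serves as ligand at 50 nM, with BAZ2B at 50 nM in PBS pH 7.4 containing 0.01% Tween-20. Donor and acceptor beads are 10 ug/mL final.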
# Starred values were filed as active, the others as inactive; ? = inconclusive; / = no result shown; [ ] = another dose, or the depositor's remark. Calls follow the shape of the dose curve; as a rule, active = well fitted inhibition curve with a large enough effect; inconclusive = small, poorly fitted or top-dose-only effect; inactive = no such curve, though single readings can be large or run the other way. Potency is read from the fitted curve at half-maximal effect.
SMILES,L3MBTL1 inh,JMJD2A Tudor inh,HP1b binding inh,G9a block,BAZ2B block
Cc1ccc(N=CC=C2OC(C)(C)C(C)(C)O2)cc1,-3%,1%,40%,?,-27%
CCCCNc1c(-c2ccc(OC)c(SC(C)CC)c2)nc2cc(C)ccn12 (centres undefined),-15%,?,1%,/,/
O=C1CCCc2c1cc(-c1ccccc1)n2-c1ccc(O)cc1,-12%,-6%,29%,4%,-6%
CCOc1ccc(C2C(C#N)=C(N)SC(N)=C2C#N)cc1OCC,/,?,5%,?,?
Cc1cc(C(=O)Nc2ccccc2N2CCOCC2)c(C)o1,-7%,-8%,9%,56µM*,0%
Cc1nn(C(C)c2n[nH]c(=S)n2-c2ccc(F)cc2)c(C)c1[N+](=O)[O-] (centres undefined),22%[11.4 µM],25µM*,18%,4.5µM*,0%
N#CC1=C(N)C(C#N)(C#N)C(c2ccncc2)C2CN(C(=O)OCc3ccccc3)CC=C12 (centres undefined),22%[11.4 µM],-9%,58%,16µM*,-3%
COc1ccc(C(=O)NC(=S)Nc2ccc(CN3CCCCC3)cc2)cc1Cl,-3%,?,-34%,13µM*,?
CCOC(=O)C1=C(C)Nc2nc(=S)[nH]n2C1c1ccc(Cl)cc1 (centres undefined),-10%,16µM*,?,1.3µM*,-29%
O=C(Nc1ccccc1C(F)(F)F)N1CCN(c2ccccn2)CC1,4%,-8%,22%,3%,-5%
CN(C)c1cc(Cl)c2nonc2c1N,32µM*,?,?,40µM*,50µM*
CC(CNC(=O)Cn1ccc2cc(S(=O)(=O)N3CCCCCC3)ccc21)c1ccccc1 (centres undefined),/,-24%,24%,-26%[59 µM],-12%
CCOc1ccc(S(=O)(=O)N2CCOCC2)cc1NC(=O)CSCc1ccc(C)cc1,-6%,-22%,28%,-4%[12.7 µM],-1%
COCCn1nnnc1C(CC(C)C)N1CCN(C(=O)c2ccco2)CC1 (centres undefined),4%,15%[11.4 µM],-13%,40µM*,79µM*
Cn1c(=O)c(-c2cccs2)nc2cnc(N3CCNCC3)nc21,/,/,/,-1%[0.501 µM],/
O=C(CSc1ccc(Cl)cc1)Nc1nnc(-c2ccco2)o1,17%,?,47%,-38%,50µM*
O=C(Nc1ccccc1)c1ccc2nc(-c3ccco3)c(-c3ccco3)nc2c1,?,50µM*,?,?,-34%
CN(C)c1ccc(Cc2cc3c(O)ccc(O)c3cc(Cc3ccc(N(C)C)cc3)c2=O)cc1,/,3.2µM*,?,/,/
COc1cc(/C=C(\C#N)C(=O)Nc2cccc(C(=O)O)c2)ccc1OCc1ccc(C)cc1,/,?,2%,?,-27%
CC1(C)CC(=O)C(N=Nc2ccc(S(=O)(=O)N3CCOCC3)cc2)=C(O)C1,18%,35µM*,3%,-17%[59 µM],-16%
Cc1ccccc1OCC(=O)Nc1ccccc1N1CCCCC1,30%,71%,140%,?,/
CCCCNC(=O)CCCn1c(=S)[nH]c2cc3c(cc2c1=O)OCO3,-2%,-15%,41%,-22%[59 µM],9%
O=C(/C=C/c1ccc([N+](=O)[O-])cc1)Nc1cccc(C(=O)Nc2ccccc2C(=O)O)c1,?,?,?,45µM*,?
CCC(C)(C)n1nnnc1C(c1cc2cc(OC)ccc2[nH]c1=O)N1CCc2ccccc21 (centres undefined),-9%,?,-14%,?,?
COc1ccccc1CNC(=O)c1cccc(N(C)C)c1,/,-29%,8%,8.9µM*,-36%
SMILES,L3MBTL1 inh,JMJD2A Tudor inh,HP1b binding inh,G9a block,BAZ2B block
O=C(Cc1csc(-c2ccccc2)n1)NCc1ccc(F)cc1,-6%,6%,36%,45µM*,6%
Cc1cccc(S(=O)(=O)c2cn(Cc3ccc(F)cc3)c3cc(N4CCCCC4)c(F)cc3c2=O)c1,/,0%,32%,10%[59 µM],3%
O=C(NC(=S)NCc1ccccc1)c1ccccc1,-6%,-22%,30%,45µM*,-25%
CCn1cc(C(=O)NCc2ccccc2)c(=O)c2cc(S(=O)(=O)N3CCOCC3)ccc21,/,-14%,23%,-7%[59 µM],/
COCCN1C(=O)C(=O)/C(=C(/O)c2ccc3c(c2)OCCO3)C1c1ccc(C(=O)OC)cc1 (centres undefined),2%,45µM*,-8%,?,?
CCc1ccc(/C=N/n2c(C3CCCCC3)n[nH]c2=S)cc1,/,?,-14%,32µM*,-38%
CCOc1ccc(C2C(C#N)=C(N)SC(N)=C2C#N)cc1OC,0%,/,/,8.9µM*,?
CCc1cccc(NC(=O)Cn2nc3c4cc(F)ccc4n(Cc4cccc(C)c4)cc-3c2=O)c1,/,2%,31%,5%[59 µM],-4%
O=C(Cc1ccccc1)Nc1nnc2n1CCS2,/,50µM*,12%[57 µM],10µM*,79µM*
COc1ccc(-c2ncccc2OC(=O)C23CC4CC(CC(C4)C2)C3)cc1OC,?,-29%,-5%,45µM*,-6%
CCc1nnc2c3ccccc3nc(Nc3ccccc3OC)n12,/,-6%,10%,-36%[59 µM],-2%
SC(COCc1ccccc1)CN1CCN(Cc2ccc3c(c2)OCO3)CC1 (centres undefined),-24%,?,5%,22µM*,?
CC(C)(C)c1ccccc1OCCCCCn1ccnc1,-23%[11.4 µM],2.8µM*,?,?,18µM*
O=C1c2ccccc2NC(c2cc(Br)c3c(c2)OCO3)N1Cc1ccco1 (centres undefined),/,-18%[57.1 µM],12%[57 µM],/,/
COc1cc(NC(=O)Cc2c(C(=O)O)c(C)cn2C)cc(OC)c1,/,-27%,-7%,-5%[59 µM],?
Cc1cc2oc(=O)cc(CSc3nc(N)cc(N)n3)c2cc1C(C)C,/,-22%,2%,-22%,32µM*
COc1ccc(-c2ccc(N(C)C)cc2)cc1[C@H]1[C@@H]2C=CCC[C@@]2(C)C(=O)N1Cc1ccccc1,/,14µM*,?,?,7.9µM*
Fc1ccc(CN2CCCCCCC2)c(F)c1,-1%,3.2µM*,?,?,50µM*
Cc1ccc(C)c(OCCC(=O)OCC(=O)N2CCN(S(=O)(=O)c3ccc(Cl)cc3)CC2)c1,3%,-10%,47%,8%,2%
Cc1c(-c2ccc(Cl)cc2)c(=O)oc2c(CN3CCN(CCO)CC3)c(O)ccc12,/,-5%,26%[57 µM],21%[59 µM],9%

# Source: PubChem (National Center for Advancing Translational Sciences (NCATS))
